In article PMC8384837, “Expanding the binding specificity for RNA recognition by a PUF domain” one finds binding signal data, which are given here for 15 sequences.

What all share (assay): yeast three-hybrid, YBZ-1, SC-Leu-His + 0.5 mM 3-AT, 4 days
Conditions in all cases: tags: N-Gal4 AD-HA kept; label: inside an RPR1-promoter hybrid RNA with tandem MS2 sites; ssRNA

Assay [1] deals with T1, PUM1 PUF domain R6-SWS (Homo sapiens, UniProt Q14671 828-1176, N1043S;Y1044W;Q1047S).
T1 sequence: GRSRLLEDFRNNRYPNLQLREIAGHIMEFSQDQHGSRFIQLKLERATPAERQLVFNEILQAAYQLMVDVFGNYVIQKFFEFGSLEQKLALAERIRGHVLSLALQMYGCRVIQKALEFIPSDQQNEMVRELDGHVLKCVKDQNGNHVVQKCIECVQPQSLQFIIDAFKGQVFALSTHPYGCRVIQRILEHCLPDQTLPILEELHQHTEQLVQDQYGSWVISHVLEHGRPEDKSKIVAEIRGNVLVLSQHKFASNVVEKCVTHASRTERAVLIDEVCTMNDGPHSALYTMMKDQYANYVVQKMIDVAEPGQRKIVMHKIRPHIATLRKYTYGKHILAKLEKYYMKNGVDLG
In short, it runs like this: (§1)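 The interaction score is the logarithmic change in variant frequency from input to selection. It uses log2, with a pseudocount of 1 for absent variants, and frequencies came from PCR-amplified, Illumina-sequenced repeat regions. The libraries were Pumilio-1 PUF domains randomized at the three base-contacting residues per repeat, co-expressed with matching RNA elements in strain YBZ-1 (LexA–MS2 coat fusion, HIS3 reporter). Plating lasted four days on SC-Leu (input) or SC-Leu-His + 0.5 mM 3-AT (selection).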

For assay [2], the target named is T2, PUM1 PUF domain R6-VWH (Homo sapiens, UniProt Q14671 828-1176, N1043V;Y1044W;Q1047H).
T2 sequence: T1 sequence with S216V, S220H
In short, it runs like this: as §1

Assay [3] concerns the target PUM1 PUF domain R3-YWW (Homo sapiens, UniProt Q14671 828-1176, C935Y;R936W;Q939W). The method in brief: as §1
In assay [4] the target is PUM1 PUF domain R3-FCG (Homo sapiens, UniProt Q14671 828-1176, C935F;R936C;Q939G). In short, it runs like this: as §1
The target of assay [5] is PUM1 PUF domain R3-DRE (Homo sapiens, UniProt Q14671 828-1176, C935D;Q939E). In short, it runs like this:
as §1

Assay [6] has as its target PUM1 PUF domain R3-WCR (Homo sapiens, UniProt Q14671 828-1176, C935W;R936C;Q939R). The method in brief:
as §1

Assay [7] deals with PUM1 PUF domain R5-GRT (Homo sapiens, UniProt Q14671 828-1176, C1007G;Q1011T). In short, it runs like this:
as §1

Assay [8] concerns the target PUM1 PUF domain R8-KHV (Homo sapiens, UniProt Q14671 828-1176, N1122K;Y1123H;Q1126V). The method in brief: as §1
The target in assay [9] is PUM1 PUF domain R4-EYG (Homo sapiens, UniProt Q14671 828-1176, N971E;H972Y;Q975G). In short, it runs like this: as §1
The target of assay [10] is T3, PUM1 PUF domain R6-RYC (Homo sapiens, UniProt Q14671 828-1176, N1043R;Q1047C).
T3 sequence: T1 sequence with S216R, W217Y, S220C
In short, it runs like this:
as §1

For assay [11], the target named is T4, PUM1 PUF domain R6-GWR (Homo sapiens, UniProt Q14671 828-1176, N1043G;Y1044W;Q1047R).
T4 sequence: T1 sequence with S216G, S220R
In short, it runs like this:
as §1

The target of assay [12] is PUM1 PUF domain R3-PFF (Homo sapiens, UniProt Q14671 828-1176, C935P;R936F;Q939F). The method in brief: as §1
In assay [13] the target is PUM1 PUF domain R5-LHS (Homo sapiens, UniProt Q14671 828-1176, C1007L;R1008H;Q1011S). In short, it runs like this: as §1
The target in assay [14] is PUM1 PUF domain R5-RGA (Homo sapiens, UniProt Q14671 828-1176, C1007R;R1008G;Q1011A). In short, it runs like this: as §1
Assay [15] addresses PUM1 PUF domain R5-QKR (Homo sapiens, UniProt Q14671 828-1176, C1007Q;R1008K;Q1011R). The method in brief:
as §1

In assay [16] the target is PUM1 PUF domain R4-PYD (Homo sapiens, UniProt Q14671 828-1176, N971P;H972Y;Q975D). The method in brief:
as §1

Assay [17] deals with PUM1 PUF domain R7-RTQ (Homo sapiens, UniProt Q14671 828-1176, S1079R;N1080T;E1083Q). In short, it runs like this:
as §1

Assay [18] addresses PUM1 PUF domain R7-ISK (Homo sapiens, UniProt Q14671 828-1176, S1079I;N1080S;E1083K). In short, it runs like this:
as §1

Assay [19] concerns the target PUM1 PUF domain R1-EKK (Homo sapiens, UniProt Q14671 828-1176, S863E;R864K;Q867K). In short, it runs like this: as §1
Assay [20] deals with PUM1 PUF domain R7-CFP (Homo sapiens, UniProt Q14671 828-1176, S1079C;N1080F;E1083P). In short, it runs like this:
as §1

Residue numbers refer to the chain shown, from its start.

With “GGCUAGAACUAGUGGAUCCCCCGGCGCCCGGCGGCUCGAGCCCGGGUAAGUGAAAAUAGUCUGCAUGCCGCCGGGCGCCAUGCCUGCAGGUCGACUCUAGAAAACAUG”, the results for the binding signal in assay [1] and in [2] were 3.49 log2 enrichment (interaction score) and 7.07 log2 enrichment (interaction score), respectively.

With “GGCUAGAACUAGUGGAUCCCCCGGCGCCCGGCGGCUCGAGCCCGGGUAAGUGUAAGUAGUCUGCAUGCCGCCGGGCGCCAUGCCUGCAGGUCGACUCUAGAAAACAUG”, the binding signal in assay [3] is 4.57 log2 enrichment (interaction score); in assay [4], 5.32 log2 enrichment (interaction score); in [5], 5.66 log2 enrichment (interaction score); in assay [6], 4.82 log2 enrichment (interaction score).

“GGCUAGAACUAGUGGAUCCCCCGGCGCCCGGCGGCUCGAGCCCGGGUAAGUGUGAAUAGUCUGCAUGCCGCCGGGCGCCAUGCCUGCAGGUCGACUCUAGAAAACAUG”: in assay [7], the binding signal is 2.87 log2 enrichment (interaction score).

For the sequence “GGCUAGAACUAGUGGAUCCCCCGGCGCCCGGCGGCUCGAGCCCGGGUAAGGGUAAAUAGUCUGCAUGCCGCCGGGCGCCAUGCCUGCAGGUCGACUCUAGAAAACAUG”, the binding signal in assay [8] was 2.26 log2 enrichment (interaction score).

As for “GGCUAGAACUAGUGGAUCCCCCGGCGCCCGGCGGCUCGAGCCCGGGUAAGUGUACAUAGUCUGCAUGCCGCCGGGCGCCAUGCCUGCAGGUCGACUCUAGAAAACAUG”, in assay [9], the binding signal was 0.47 log2 enrichment (interaction score).

“GGCUAGAACUAGUGGAUCCCCCGGCGCCCGGCGGCUCGAGCCCGGGUAAGUGUAAAUAGUCUGCAUGCCGCCGGGCGCCAUGCCUGCAGGUCGACUCUAGAAAACAUG”: the binding signal in assay [10] was 4.42 log2 enrichment (interaction score); in assay [1], 4.04 log2 enrichment (interaction score); in [7] it was 2.94 log2 enrichment (interaction score); in assay [11], 6.56 log2 enrichment (interaction score); in assay [9] it was 3.15 log2 enrichment (interaction score); in [4] it was 0.82 log2 enrichment (interaction score). Besides, the binding signal in assay [12] is 1.1 log2 enrichment (interaction score).

On to “GGCUAGAACUAGUGGAUCCCCCGGCGCCCGGCGGCUCGAGCCCGGGUAAGUGUCAAUAGUCUGCAUGCCGCCGGGCGCCAUGCCUGCAGGUCGACUCUAGAAAACAUG”, for which the binding signal was 2.24 log2 enrichment (interaction score) in assay [13], 0.6 log2 enrichment (interaction score) in assay [7], 2.27 log2 enrichment (interaction score) in [14] and 5.65 log2 enrichment (interaction score) in assay [15].

Consider “GGCUAGAACUAGUGGAUCCCCCGGCGCCCGGCGGCUCGAGCCCGGGUAAGUGUAUAUAGUCUGCAUGCCGCCGGGCGCCAUGCCUGCAGGUCGACUCUAGAAAACAUG”, for which the binding signal was 5.78 log2 enrichment (interaction score) in assay [16] and 1.12 log2 enrichment (interaction score) in [9].

With “GGCUAGAACUAGUGGAUCCCCCGGCGCCCGGCGGCUCGAGCCCGGGUAAGUGUAAUUAGUCUGCAUGCCGCCGGGCGCCAUGCCUGCAGGUCGACUCUAGAAAACAUG”, the binding signal in assay [12] is 3.19 log2 enrichment (interaction score); in assay [6], 1.63 log2 enrichment (interaction score).

As to “GGCUAGAACUAGUGGAUCCCCCGGCGCCCGGCGGCUCGAGCCCGGGUAAGUUUAAAUAGUCUGCAUGCCGCCGGGCGCCAUGCCUGCAGGUCGACUCUAGAAAACAUG”, the binding signal was 4.75 log2 enrichment (interaction score) in assay [17] and 2 log2 enrichment (interaction score) in [18].

In the case of “GGCUAGAACUAGUGGAUCCCCCGGCGCCCGGCGGCUCGAGCCCGGGUAAGCGUAAAUAGUCUGCAUGCCGCCGGGCGCCAUGCCUGCAGGUCGACUCUAGAAAACAUG”, the binding signal in assay [8] is 2.09 log2 enrichment (interaction score).

Turning to “GGCUAGAACUAGUGGAUCCCCCGGCGCCCGGCGGCUCGAGCCCGGGUAAGUGUAAAUUGUCUGCAUGCCGCCGGGCGCCAUGCCUGCAGGUCGACUCUAGAAAACAUG”, the binding signal in assay [19] is 2.94 log2 enrichment (interaction score).

Consider “GGCUAGAACUAGUGGAUCCCCCGGCGCCCGGCGGCUCGAGCCCGGGUAAGUGUUAAUAGUCUGCAUGCCGCCGGGCGCCAUGCCUGCAGGUCGACUCUAGAAAACAUG”, for which the binding signal was 5.04 log2 enrichment (interaction score) in [13], 3.02 log2 enrichment (interaction score) in assay [7] and 1.01 log2 enrichment (interaction score) in [14].

For “GGCUAGAACUAGUGGAUCCCCCGGCGCCCGGCGGCUCGAGCCCGGGUAAGUAUAAAUAGUCUGCAUGCCGCCGGGCGCCAUGCCUGCAGGUCGACUCUAGAAAACAUG”, the binding signal in assay [20] was 2.42 log2 enrichment (interaction score).

On to “GGCUAGAACUAGUGGAUCCCCCGGCGCCCGGCGGCUCGAGCCCGGGUAAGUGCAAAUAGUCUGCAUGCCGCCGGGCGCCAUGCCUGCAGGUCGACUCUAGAAAACAUG”, for which the binding signal in assay [11] is 3.5 log2 enrichment (interaction score).
